# Assay results taken from PubChem BioAssay (Tox21).
# Where “and” joins values, the source holds several entries; their conditions need not be identical. Identical values can stand only once. Results filed as inconclusive are left out. Where a call stands in place of a potency, no number is given. Where a structure was tested more than once in an assay, its records may differ in their call. Calls of active or inactive are those of the source. Calls follow the shape of the dose curve; as a rule, active = well fitted cell-killing curve with a large enough effect in the repeat runs; inconclusive = weak or mixed curves, or effect the other way; inactive = flat fitted curve, though single readings scatter.
# Assay: qHTS assay to identify small molecule agonists of the estrogen receptor beta (ER-beta) signaling pathway - cell viability counter screen (AID 1259380); also: nearly all actives have a fitted effect of over 30% in size
# Conditions: ER-beta-bla HEK293T viability, CellTiter-Glo luminescence, 16 h; series mostly up to 92.4 µM
# Excerpt: National Center for Advancing Translational Sciences [NCATS]
# NIH Chemical Genomics Center [NCGC]
# U.S. Environmental Protection Agency [EPA]
# National Institutes of Environmental Health Sciences [NIEHS]
# National Toxicology Program [NTP]
# U.S. Food and Drug Administration [FDA]
# Estrogen receptor (ER), a nuclear hormone receptor, plays an important role in development, metabolic homeostasis and reproduction. Two subtypes of ER, ER-alpha and ER-beta, have similar expression patterns with some uniqueness in both types. Endocrine disrupting chemicals (EDCs) and their interactions with steroid hormone receptors like ER causes disruption of normal endocrine function. To identify the compounds that activate ER signaling, an ER beta-UAS-bla GripTite cell line (Life Technologies, Madison, WI, USA) containing a beta-lactamase reporter gene under the control of an UAS response element was used to screen Tox21 10K compound library. The cytotoxicity of the Tox21 compound library against the ER-beta-bla cell line was tested in parallel by measuring the cell viability using CellTiter-Glo assay in the same wells.
# Tox21 Assay Protocol Summary:
# ER-beta-UAS-bla HEK293T cells were dispensed at 2,000 cells/5 uL of assay medium containing 2% charcoal stripped FBS per well into black wall/clear-bottom 1536-well plates using a Multidrop Combi (ThermoFisher Scientific, Waltham, MA) dispenser. After the assay plates were incubated at a 37C and 5% CO2 for 6 hr, 23 nL of compounds dissolved in DMSO, positive controls or DMSO only was transferred to the assay plate by a Pintool station (Kalypsys, San Diego, CA). The plates were incubated at 37C and 5% CO2 for 16 hr. Then 1 uL of LiveBLAzerTM B/G FRET substrate was added using a BioRAPTR FRD (Flying Reagent Dispenser, Aurora Discovery, San Diego, CA) and then the plates were incubated at room temperature for 2 hours, and fluorescence intensity was measured by an Envision plate reader (PerkinElmer, Shelton, CT). For cell viability readout that measures cytotoxicity, 4 uL/well of CellTiter-Glo reagent was added into the assay plates using a FRD. After 30 min incubation at room temperature, the luminescence intensity in the plates was measured using a ViewLux (PerkinElmer) plate reader.
# Potency is read from the fitted curve at half-maximal effect.
row,Structure (SMILES),Potency
1,CC(C(=O)O)c1cccc(C(=O)c2ccccc2)c1 (stereo not given),inactive
2,Nc1ccc(Cl)cc1Cl,inactive
3,O=C(c1ccc(OCCN2CCCCC2)cc1)c1c(-c2ccc(O)cc2)sc2cc(O)ccc12,54.5 µM (active) and 34.4 µM (active) and 23.7 µM (active)
4,Clc1nc(Cl)c(Cl)c(Cl)c1Cl,inactive
5,Cc1cc2nc3c(=O)[nH]c(=O)nc-3n(C[C@H](O)[C@H](O)[C@H](O)CO)c2cc1C,inactive
6,Nc1ncn([C@@H]2O[C@H](CO)[C@@H](O)[C@H]2O)c(=O)n1,5.45 µM (active)
7,c1cc(-c2ccncc2)ccn1,inactive
8,CN(C)CCN(Cc1cccs1)c1ccccn1,inactive
9,O=C(/C=C/c1ccccc1)OCc1ccccc1,inactive
10,C=C(C)C1CC=C(C)CC1 (stereo not given),inactive
11,Nc1ccc(Nc2ccccc2)cc1,24.3 µM (active)
12,C[Si](C)(C)O[Si](C)(C)C,inactive
13,COc1cc([C@@H]2c3cc4c(cc3[C@H](O)[C@H]3COC(=O)[C@H]23)OCO4)cc(OC)c1OC,inactive
14,O=C(OCc1ccccc1)c1ccccc1O,inactive
15,O=C(c1ccccc1)c1ccc(O)cc1O,inactive
16,OC[C@H]1O[C@@H]2O[C@H]3[C@H](O)[C@@H](O)[C@@H](O[C@H]4[C@H](O)[C@@H](O)[C@@H](O[C@H]5[C@H](O)[C@@H](O)[C@@H](O[C@H]6[C@H](O)[C@@H](O)[C@@H](O[C@H]7[C@H](O)[C@@H](O)[C@@H](O[C@H]8[C@H](O)[C@@H](O)[C@@H](O[C@H]1[C@H](O)[C@H]2O)O[C@@H]8CO)O[C@@H]7CO)O[C@@H]6CO)O[C@@H]5CO)O[C@@H]4CO)O[C@@H]3CO,61.3 µM (active) and inactive
17,CC(C)CC(C)(O)C#CC(C)(O)CC(C)C (stereo not given),inactive
18,COC(=O)Nc1nc2ccc(S(=O)c3ccccc3)cc2[nH]1 (stereo not given),inactive
19,CC(=O)Oc1ccccc1C(=O)Nc1ncc([N+](=O)[O-])s1,12.4 µM (active) and 7.5 µM (active)
20,CC(=O)C1(C)CC2=C(CCCC2(C)C)CC1C (stereo not given),inactive

row,Structure (SMILES),Potency
1,CCCCC(CC)COCC1CO1 (stereo not given),inactive
2,CC(=O)O[C@]1(C(C)=O)CC[C@H]2[C@@H]3C=C(Cl)C4=CC(=O)[C@@H]5C[C@@H]5[C@]4(C)[C@H]3CC[C@@]21C,inactive
3,CN(C)C(=N)N=C(N)N,inactive
4,CCCCC(CC)COC(=O)c1ccc(N(C)C)cc1 (stereo not given),inactive
5,Cc1ncc[nH]1,inactive
6,CN(C)CCC=C1c2ccccc2CCc2ccccc21,30.6 µM (active) and 26.6 µM (active)
7,O=C=Nc1ccc(Cc2ccc(N=C=O)cc2)cc1,inactive
8,Cc1[nH]c(=O)c(C#N)cc1-c1ccncc1,inactive
9,O=CCc1ccccc1,inactive
10,Nc1ccccc1N,inactive
11,CCOC(=O)C(C#N)=C(c1ccccc1)c1ccccc1,inactive
12,CCCCc1oc2ccccc2c1C(=O)c1cc(I)c(OCCN(CC)CC)c(I)c1,19.5 µM (active) and 29.8 µM (active)
13,CCCCCCCCCCCO,inactive
14,c1ccc2cc(Nc3ccc(Nc4ccc5ccccc5c4)cc3)ccc2c1,inactive
15,CCCCOCCOCCO,inactive
16,CC(=O)CC/C=C(\C)CCC=C(C)C,inactive
17,COC(=O)C1=C(C)NC(C)=C(C(=O)OCCN(C)Cc2ccccc2)C1c1cccc([N+](=O)[O-])c1 (stereo not given),68.2 µM (active) and 29.8 µM (active)
18,OC1CCCCCCCCCCC1,inactive
19,C#C[C@]1(O)CC[C@H]2[C@@H]3CCC4=Cc5oncc5C[C@]4(C)[C@H]3CC[C@@]21C,61.1 µM (active) and 29.8 µM (active)
20,Cc1c(OCC(F)(F)F)ccnc1CS(=O)c1nc2ccccc2[nH]1 (stereo not given),inactive
